About 1,700 (0.61%) of roughly 280,000 compounds were called active. Rule as the data show it: active = inhibition mostly above about 24% (no sharp cut-off); inactive = mostly below about 32%. For the sample, actives were picked, then their nearest neighbours and some compounds at random.

This test in a line: NALP1 inflammasome inhibitors in reconstituted yeast, colorimetric, S. cerevisiae, triplicate retest (AID 2071). To be noted: S. cerevisiae NALP1/ASC/caspase-1 growth, X-gal OD620, 72 h, stronger effect = higher value.

Broadly, the inhibition is the change of the read-out against control, counted positive when it falls. As for `COc1ccc(Cl)cc1NC(=O)CN1CCN(C(=O)N2CCOCC2)CC1`, the inhibition (at 10 µM unless noted) is 5.1% (inactive).
With `CC(C)CC(=O)N1CCN(Cc2cccc(Cl)c2)CC1`, for the setting “at 10 µM unless noted”, the inhibition was 10.5% (inactive).
On the same count and under the same terms, the result for `Nc1c(C(=O)NCc2ccccc2)nnn1Cc1cccc(Cl)c1` reads 7% (inactive); that for `Clc1cccc(CN2COc3c(cc(Cl)c4cccnc34)C2)c1`, 125% (active).
On the same count and under the same terms, the result for `CCC(NC(=O)c1cc(COc2ccc(F)c(F)c2)on1)c1ccncc1` (configuration not stated) reads 0.6% (inactive); that for `Cc1ccc(NS(=O)(=O)c2ccc(-c3coc(C)n3)cc2)c(C)c1`, 3.2% (inactive).
For the compound `COC(=O)/C=C\C(=O)Nc1cccc([N+](=O)[O-])c1`, the inhibition is 108% (active) (at 10 µM) and 116% (triplicate retest, at 20 µM).
As for `O=C(CSCC(=O)Nc1cccc([N+](=O)[O-])c1)Nc1ccccc1`, the inhibition (at 10 µM unless noted) is 27.6% (inactive).
Same read-out and setting: the result for `COc1cccc(CNC(=O)CCCC(=O)Nc2cccc([N+](=O)[O-])c2)c1` reads -4.2% (inactive); that for `O=S1(=O)CCOC[C@H](CC2CCCCC2)N1Cc1ccc(F)cc1`, 22.6% (inactive).
Turning to `C/C(=N\NC(=O)C1(C)CC1(Br)Br)c1ccc(C)cc1C` (configuration not stated), the inhibition (at 10 µM unless noted) was -0.3% (inactive).
For `CCC(=O)c1ccc(OCC(O)CN2CCN(c3cccc(C(F)(F)F)c3)CC2)cc1` (configuration not stated), the inhibition by setting is: (at 10 µM) 52.2% (active); (triplicate retest, at 20 µM) 65.2%.
Take `CCC(=O)c1ccc(OCC(O)CN2CC(C)OC(C)C2)cc1` (configuration not stated): the inhibition (at 10 µM unless noted) was 0.7% (inactive).
Take `O=C(COc1ccc(Cl)cc1)N1CCN(c2cccc(C(F)(F)F)c2)CC1`: the inhibition (at 10 µM unless noted) was -4.3% (inactive).
With `COc1ccc(S(=O)(=O)N2CCOC2CNC(=O)C(=O)NCc2ccncc2)cc1C` (configuration not stated), where the note is “at 10 µM unless noted”, the inhibition was 0.1% (inactive).
Turning to `CCC(=O)c1cn(CCOc2ccccc2OC)c2ccccc12`, under “at 10 µM unless noted”, the inhibition was 14.8% (inactive).
On the same count and under the same terms, in the case of `Cc1csc(=NC(=O)c2ccccc2)n1CCO` it was 2.4% (inactive); in that of `OCCn1c(-c2ccccc2)csc1=Nc1ccccc1`, 50.3% (active).
Still for that read-out and setting: in the case of `Cc1csc(=Nc2ccccc2)n1CCO` it was 26.1% (inactive); in that of `O=C(NCCCN1CCOCC1)c1cc(-c2ccccc2F)no1`, 20.9% (inactive).
Still for that read-out and setting: the result for `C[N+](C)(C)CCNC(=O)c1cc[n+](Cc2ccccc2)c(/C=N/O)c1` reads 6.7% (inactive); that for `O=C(NC1CCCC1)c1cc(-c2ccccc2)on1`, 15.4% (inactive).
Take `CC(=O)C(C)n1cnc2scc(-c3ccc(C)cc3)c2c1=O` (configuration not stated): the inhibition (at 10 µM unless noted) was -5% (inactive).
Same read-out and setting: the result for `C/C(=N\NC(=O)COc1ccc(C)cc1[N+](=O)[O-])c1ccc2c(c1)OCCO2` reads 12% (inactive); that for `CCOc1ccc(NS(=O)(=O)c2ccc(OCC(=O)NCCCOC)cc2)cc1`, -2.5% (inactive); that for `COCCCNC(=O)COc1cc(C)c(Cl)c(C)c1`, 33.8% (active).
The same measure, in the same setting: the result for `COCCNC(=O)COc1ccccc1C` reads 6.3% (inactive); that for `CCSc1nsc(NC(=O)Nc2ccccc2OC)n1`, 18.6% (inactive).
Turning to `COc1ccc(C(CCNCc2ccccc2F)c2ccc(F)cc2)cc1` (configuration not stated), the inhibition was 46.5% (active) (at 10 µM) and 74.4% (triplicate retest, at 20 µM).
As for `COc1ccc(CC(=O)NC(C)CCc2ccccc2)cc1` (configuration not stated), the inhibition (at 10 µM unless noted) is 7.9% (inactive).
Still for that read-out and setting: in the case of `COc1cccc(CNCCc2c[nH]c3ccccc23)c1OCc1ccccc1F` it was -3.7% (inactive); in that of `CCCOc1ccc(NC(=O)C2CCCNC2=O)cc1` (configuration not stated), 7.4% (inactive).
As for `CCCCNC(=O)C1CCC(=O)N1CCc1ccccc1` (configuration not stated), for the setting “at 10 µM unless noted”, the inhibition was -0.8% (inactive).
Still for that read-out and setting: in the case of `CCCCNC(=O)C1CCCNC1=O` (configuration not stated) it was 42.8% (active).
The same measure, in the same setting: in the case of `O=[N+]([O-])c1ccc(NC(=S)N2CCN(c3ccccn3)CC2)cc1` it was 9.2% (inactive).
Turning to `CC(=O)N1c2ccc(S(=O)(=O)N3CCCC(C(=O)NCc4ccc(Cl)cc4)C3)cc2CC1C` (configuration not stated), the inhibition (at 10 µM unless noted) was -3.9% (inactive).
On the same count and under the same terms, in the case of `COc1ccccc1NC(=O)C1CCN(C(=O)c2ccc(C(C)(C)C)cc2)CC1` it was 3.2% (inactive).
On the same count and under the same terms, the result for `O=C(CCCCCn1c(=S)[nH]c2ccsc2c1=O)NC1CCCCC1` reads -20.3% (inactive).
Same read-out and setting: in the case of `CC(C)CC(=O)NC(=S)Nc1ccc(F)cc1F` it was 42.9% (active); in that of `CCOCCCNC(=O)C(NC(=O)CNC(=O)c1ccccc1)c1ccc(OC)cc1` (configuration not stated), -2.8% (inactive); in that of `O=C(NC(=S)Nc1ccc(Cl)cc1Cl)C1CC1`, 10.6% (inactive).
Take `COc1ccc(C2C(C(C)=O)=C(O)C(=O)N2Cc2cccnc2)cc1` (configuration not stated): the inhibition (at 10 µM unless noted) is 33.6% (active).
`Cc1cccc(NC(=O)c2ccc(S(=O)(=O)N(C)CC3CCCO3)cc2)c1C` (configuration not stated): where the note is “at 10 µM unless noted”, the inhibition is 15.7% (inactive).
Regarding `CC1Cc2cc(/C(O)=C3\C(=O)C(=O)N(Cc4cccnc4)C3c3ccccc3F)ccc2O1` (configuration not stated), the inhibition (at 10 µM unless noted) was 29.4% (inactive).
The same measure, in the same setting: the result for `CC(C)CC(=O)NC(=S)Nc1cc(C(=O)O)ccc1Cl` reads 11.6% (inactive); that for `CC(C)(C)c1ccc(NC(=O)NCc2ccco2)cc1`, 21.4% (inactive).
The same measure, in the same setting: the result for `Cn1c(SCC(=O)Nc2ccc(Br)cc2F)nnc1-c1ccco1` reads 31.1% (active); that for `COc1ccc(N2C(=O)C3CCCN3C2c2cccs2)cc1` (configuration not stated), 11.5% (inactive); that for `Cn1c(SCC(=O)c2ccc(F)cc2)nnc1-c1ccccn1`, 4.2% (inactive).

The record behind these values is PubChem BioAssay AID2071 (Sanford-Burnham Center for Chemical Genomics, 2009).
